Potency and outcome data for 8 compounds are collected here from PubChem BioAssay (Tox21).

The nature of assay [1]: qHTS assay to identify small molecule antagonists of the thyroid receptor (TR) signaling pathway - cell viability counter screen (AID 743064). Note: nearly all actives have a fitted effect of over 50% in size. The essentials: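 GH3.TRE-Luc cells, 4 h pre-plating; cpd + T3 1 nM final; 37 °C 23.5 h; CellTiter-Fluor 30 min; fluorescence read.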
The nature of assay [2]: qHTS assay to identify small molecule antagonists of the thyroid receptor (TR) signaling pathway (AID 743065). Note: nearly all actives have a fitted effect of over 55% in size. Note: potency is the fitted concentration of half-maximal effect. The procedure, abridged:
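GH3.TRE-Luc rat pituitary cells carrying two TR response elements driving luciferase were plated for 4 h, given compound plus 1 nM T3 (final), and incubated 23.5 h at 37 C. ONE-Glo luminescence measured reporter inhibition; CellTiter-Fluor fluorescence tracked cytotoxicity.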
(qHTS replaces the single test concentration by a dilution series.)

Assay [3] has as its system thyroid hormone receptor (rat, GH3 cells). Description: qHTS assay to identify small molecule agonists of the thyroid receptor (TR) signaling pathway (AID 743066; calls by dose curve).
Assay [4] in a line: qHTS assay to identify small molecule antagonists of the estrogen receptor alpha (ER-alpha) signaling pathway - cell viability counter screen (AID 743074; calls by dose curve; note: nearly all actives have a fitted effect of over 45% in size).
The target in assay [5] is Estrogen receptor (Homo sapiens) (UniProt P03372). Kind of assay: qHTS assay to identify small molecule agonists of the estrogen receptor alpha (ER-alpha) signaling pathway (AID 743075; calls by dose curve).
Chain of Estrogen receptor (Homo sapiens) (P03372 whole entry, looked up): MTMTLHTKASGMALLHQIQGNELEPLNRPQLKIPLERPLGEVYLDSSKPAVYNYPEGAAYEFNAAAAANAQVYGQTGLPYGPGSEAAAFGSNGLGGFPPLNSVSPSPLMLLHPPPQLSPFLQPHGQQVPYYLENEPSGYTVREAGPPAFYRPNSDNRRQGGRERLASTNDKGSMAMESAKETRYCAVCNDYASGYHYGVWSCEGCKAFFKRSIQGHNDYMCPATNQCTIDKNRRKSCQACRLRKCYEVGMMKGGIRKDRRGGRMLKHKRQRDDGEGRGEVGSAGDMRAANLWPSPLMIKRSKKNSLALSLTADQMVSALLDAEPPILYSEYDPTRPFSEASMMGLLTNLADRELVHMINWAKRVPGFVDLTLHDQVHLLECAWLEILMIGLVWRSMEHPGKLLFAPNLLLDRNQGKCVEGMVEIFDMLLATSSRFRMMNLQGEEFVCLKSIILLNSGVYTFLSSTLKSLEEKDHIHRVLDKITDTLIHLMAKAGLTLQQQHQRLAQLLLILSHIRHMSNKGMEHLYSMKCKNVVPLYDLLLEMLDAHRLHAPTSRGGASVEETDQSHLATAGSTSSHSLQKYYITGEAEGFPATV
For assay [6] the target is unchanged. Kind of assay: qHTS assay to identify small molecule agonists of the estrogen receptor alpha (ER-alpha) signaling pathway using the BG1 cell line (AID 743079). Note: nearly all actives have a fitted effect of over 20% in size. Note: potency is the fitted concentration of half-maximal effect.
Assay [7] is described as follows: qHTS assay to identify small molecule antagonists of the estrogen receptor alpha (ER-alpha) signaling pathway using the BG1 cell line (AID 743080; calls by dose curve;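 note: BG1 cells stimulated with 17beta-estradiol alongside compound; series mostly up to about 70 µM; nearly all actives have a fitted effect of over 25% in size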). The essentials:
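Luciferase inhibition measured with ONE-Glo after 30 min at RT in BG1Luc4E2 cells given test compounds and 17beta-estradiol for 21.5 h at 37 C; CellTiter-Fluor viability read in the same wells beforehand.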

Assay [8] in a line: qHTS assay to identify small molecule antagonists of the estrogen receptor alpha (ER-alpha) signaling pathway using the BG1 cell line - cell viability counter screen (AID 743081).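 Note: compound given together with 17beta-estradiol as the ER stimulus; series mostly up to about 70 µM; nearly all actives have a fitted effect of over 45% in size.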
The next assay deals with Aromatase (Homo sapiens) (UniProt P11511). Kind of assay: qHTS assay to identify aromatase inhibitors (AID 743083). Note: series mostly up to about 70 µM; nearly all actives have a fitted effect of over 55% in size.
Chain of Aromatase (Homo sapiens) (P11511 whole entry, looked up): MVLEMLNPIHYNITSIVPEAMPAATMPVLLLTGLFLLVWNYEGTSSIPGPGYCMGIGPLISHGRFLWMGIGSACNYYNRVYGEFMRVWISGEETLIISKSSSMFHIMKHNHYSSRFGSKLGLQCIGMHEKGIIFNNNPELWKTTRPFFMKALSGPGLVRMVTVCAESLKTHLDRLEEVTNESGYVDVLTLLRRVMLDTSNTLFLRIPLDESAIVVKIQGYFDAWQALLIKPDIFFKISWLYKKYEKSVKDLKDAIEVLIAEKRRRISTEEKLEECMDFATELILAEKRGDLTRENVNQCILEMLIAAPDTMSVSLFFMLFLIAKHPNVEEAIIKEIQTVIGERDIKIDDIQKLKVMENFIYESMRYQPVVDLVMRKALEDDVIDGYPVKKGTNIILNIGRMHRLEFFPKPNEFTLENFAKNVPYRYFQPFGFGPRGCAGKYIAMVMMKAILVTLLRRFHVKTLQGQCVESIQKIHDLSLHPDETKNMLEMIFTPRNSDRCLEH
Assay [9] can be described thus: qHTS assay to identify aromatase inhibitors - cell viability counter screen (AID 743084).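 Note: cells stimulated with testosterone during compound exposure; nearly all actives have a fitted effect of over 55% in size.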
Assay [10] concerns the target Aryl hydrocarbon receptor (Homo sapiens) (UniProt P35869). Kind of assay: qHTS assay to identify small molecule that activate the aryl hydrocarbon receptor (AhR) signaling pathway (AID 743085).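 For activation: HG2L7.5c1 human HepG2 liver cells with stably integrated DRE-driven firefly reporter; series mostly up to about 70 µM.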 Note: nearly all actives have a fitted effect of over 15% in size. Note: potency is the fitted concentration of half-maximal effect. The procedure, abridged: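 Luminescence read-out: ONE-Glo reagent, 30 min at room temperature, in HG2L7.5c1 HepG2 reporter cells treated 24 h at 37C. Viability was measured beforehand by CellTiter-Fluor fluorescence after 30 min at 37C.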

The nature of assay [11]: qHTS assay to identify small molecule that activate the aryl hydrocarbon receptor (AhR) signaling pathway - cell viability counter screen (AID 743086).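 Note: HepG2 liver cells carrying the AhR DRE luciferase reporter; series mostly up to about 70 µM; nearly all actives have a fitted effect of over 45% in size.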 The procedure, abridged:
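HepG2-AhR-luc (HG2L7.5c1) cells, 4000/well, were preincubated 5 h at 37C, exposed to compound in qHTS format for 24 hr at 37C, then given CellTiter-Fluor for 30 min; viability was read as fluorescence in the reporter wells.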

The target in assay [12] is Peroxisome proliferator-activated receptor gamma (Homo sapiens) (UniProt P37231). Kind of assay: qHTS assay to identify small molecule agonists of the peroxisome proliferator-activated receptor gamma (PPARg) signaling pathway (AID 743094; active = well fitted activation curve with a large enough effect in the signal ratio in the repeat runs, not every such curve was filed as active; inconclusive = weak or mixed curves, or effect the other way; inactive = no such curve, though single readings can be large or run the other way; the % refers to the signal ratio). The procedure, abridged: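 Following 5 h plating at 37C, PPARg-bla HEK293H cells receive compound or DMSO for 17 h; fluorescence intensity is recorded after LiveBLAzer B/G loading for 1 h at room temperature.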
Chain of Peroxisome proliferator-activated receptor gamma (Homo sapiens) (P37231 whole entry, looked up): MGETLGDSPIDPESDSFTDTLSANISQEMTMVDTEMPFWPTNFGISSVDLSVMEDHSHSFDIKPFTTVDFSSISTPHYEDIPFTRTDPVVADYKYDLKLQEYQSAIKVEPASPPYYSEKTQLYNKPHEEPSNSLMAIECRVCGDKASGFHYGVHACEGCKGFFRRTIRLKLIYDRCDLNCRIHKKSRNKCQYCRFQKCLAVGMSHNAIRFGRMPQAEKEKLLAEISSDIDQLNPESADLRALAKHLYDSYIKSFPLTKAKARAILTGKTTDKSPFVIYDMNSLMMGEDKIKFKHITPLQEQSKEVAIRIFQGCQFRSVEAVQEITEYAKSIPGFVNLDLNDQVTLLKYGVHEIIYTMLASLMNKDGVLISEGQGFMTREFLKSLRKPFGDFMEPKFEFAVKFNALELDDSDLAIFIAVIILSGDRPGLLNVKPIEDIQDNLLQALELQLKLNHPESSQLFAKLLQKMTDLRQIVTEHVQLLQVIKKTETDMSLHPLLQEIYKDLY

Assay [13] shares this target. Kind of assay: qHTS assay to identify small molecule antagonists of the peroxisome proliferator-activated receptor gamma (PPARg) signaling pathway (AID 743191; calls by dose curve; note: series mostly up to about 63 µM; nearly all actives have a fitted effect of over 30% in size). The procedure, abridged:
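GeneBLAzer PPARg UAS-bla HEK293H cells carrying a UAS-driven beta-lactamase reporter were plated at 3000 cells/well, preincubated 5 h at 37C, then given compound for 17 h at 37C; LiveBLAzer B/G FRET substrate was read after 1 h at room temperature.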

Assay [14] in a line: qHTS assay to identify small molecule antagonists of the peroxisome proliferator-activated receptor gamma (PPARg) signaling pathway - cell viability counter screen (AID 743194). Note: nearly all actives have a fitted effect of over 55% in size. The essentials: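 PPARg-UAS-bla HEK293H cells were plated, rested 5 h at 37 C, then treated with compounds plus rosiglitazone (50 nM final) for 17 h at 37 C; viability was then read by CellTiter-Glo luminescence after 30 min at room temperature.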

The nature of assay [15]: qHTS assay for small molecule activators of the heat shock response signaling pathway - cell viability counter screen (AID 743209). Note: nearly all actives have a fitted effect of over 50% in size. The essentials: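 Counter screen for cytotoxicity in HeLa HSE-bla reporter cells. Treatment was 5 h at 37 C; viability was detected by luminescent ATP assay (CellTiter-Glo) in the same wells as the beta-lactamase read.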
The nature of assay [16]: qHTS assay for small molecule activators of the heat shock response signaling pathway (AID 743210; active = well fitted activation curve with a large enough effect in the signal ratio in the repeat runs, with a control signal flat, not every such curve was filed as active; inconclusive = weak or mixed curves; the % refers to the signal ratio; note: series mostly up to about 63 µM). The procedure, abridged:
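HSE-bla HeLa cells (beta-lactamase reporter under heat shock response elements) were exposed to compounds for 5 h at 37 C, then loaded with LiveBLAzer B/G FRET substrate for 2.5 h at room temperature before fluorescence reading.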

In assay [17] the target is Estrogen receptor (Homo sapiens) (UniProt P03372). Description: qHTS assay to identify small molecule antagonists of the estrogen receptor alpha (ER-alpha) signaling pathway (AID 743069; active = well fitted curve in the direction sought with a large enough effect in the signal ratio in the repeat runs, not every such curve was filed as active; inconclusive = weak or mixed curves, or effect the other way; inactive = no such curve, though single readings can be large or run the other way; the % refers to the signal ratio; note: potency is the fitted concentration of half-maximal effect). The procedure, abridged:
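HEK293 cells stably carrying an ER-alpha-UAS-bla beta-lactamase reporter were pre-cultured overnight in 2% charcoal-stripped FBS medium. Test compounds in DMSO were added together with 17beta-estradiol for 18 hr at 37C. Read-out was fluorescence after 2 hr with LiveBLAzer B/G FRET substrate at room temperature.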

A short description of assay [18]: qHTS assay for small molecule agonists of the antioxidant response element (ARE) signaling pathway (AID 743202; active = well fitted activation curve with a large enough effect in the signal ratio in the repeat runs, not every such curve was filed as active; inconclusive = weak or mixed curves, or effect the other way; inactive = no such curve, though single readings can be large or run the other way; the % refers to the signal ratio). The procedure, abridged: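 Read-out: LiveBLAzer B/G FRET substrate fluorescence after 2 h at room temperature, following 16 h compound treatment at 37 C of HepG2 cells carrying an ARE-driven beta-lactamase reporter.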
Assay [19] can be described thus: qHTS assay for small molecule agonists of the antioxidant response element (ARE) signaling pathway - cell viability counter screen (AID 743203; calls by dose curve; note: nearly all actives have a fitted effect of over 55% in size). The procedure, abridged:
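Compounds in DMSO were pinned onto ARE-bla HepG2 cells plated 5 hrs earlier at 2,000 cells/well. Sixteen hours later at 37C/5% CO2, CellTiter-Glo was added and luminescence measured after 30 min at room temperature.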

“And” between values parts separate entries of the source, which are not always exact repeats. Equal values may be shown once. The source made the active and inactive calls. Unless noted, calls come from the whole dose curve; as a rule, active = well fitted curve in the direction sought with a large enough effect in the repeat runs; inconclusive = weak or mixed curves; inactive = no such curve, though single readings can be large; an effect the other way counts as inactive or inconclusive.

Chain of Aryl hydrocarbon receptor (Homo sapiens) (P35869 whole entry, looked up): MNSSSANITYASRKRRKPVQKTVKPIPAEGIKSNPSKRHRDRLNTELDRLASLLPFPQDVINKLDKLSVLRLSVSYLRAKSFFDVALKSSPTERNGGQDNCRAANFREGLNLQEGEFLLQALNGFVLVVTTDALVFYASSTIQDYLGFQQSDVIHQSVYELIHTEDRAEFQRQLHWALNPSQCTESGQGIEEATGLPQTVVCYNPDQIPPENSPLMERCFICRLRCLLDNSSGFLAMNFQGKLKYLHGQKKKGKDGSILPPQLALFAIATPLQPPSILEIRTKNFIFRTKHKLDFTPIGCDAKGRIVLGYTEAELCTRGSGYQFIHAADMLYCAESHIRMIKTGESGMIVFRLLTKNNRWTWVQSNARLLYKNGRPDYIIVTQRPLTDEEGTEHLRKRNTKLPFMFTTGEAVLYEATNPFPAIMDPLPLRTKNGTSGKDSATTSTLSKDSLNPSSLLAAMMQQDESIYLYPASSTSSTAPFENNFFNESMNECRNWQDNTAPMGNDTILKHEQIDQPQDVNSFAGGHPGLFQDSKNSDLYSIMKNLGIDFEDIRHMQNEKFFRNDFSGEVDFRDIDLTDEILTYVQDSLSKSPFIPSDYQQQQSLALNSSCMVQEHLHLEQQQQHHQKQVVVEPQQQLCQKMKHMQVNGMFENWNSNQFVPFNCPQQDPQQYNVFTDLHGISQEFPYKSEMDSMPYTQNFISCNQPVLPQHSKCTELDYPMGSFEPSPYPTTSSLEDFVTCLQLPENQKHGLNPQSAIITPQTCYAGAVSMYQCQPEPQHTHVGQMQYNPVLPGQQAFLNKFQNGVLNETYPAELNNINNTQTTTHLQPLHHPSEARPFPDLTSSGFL

As to `CCCCCCCCCCCCCCCCO`, the Potency result (in assay [1]; in assay [2]; in assay [5]; in assay [6]; in [8]; with Aromatase (Homo sapiens)) was “inactive” throughout. Moreover, the Potency entry in [9], in [10] and in assay [11] was “inactive” in each case. For the same compound, the outcome in assay [3], in assay [4], in assay [7], in assay [12], in [13] and in assay [14] was inactive. The result in [15] and in assay [16] was inactive.
For `CCCCCCCC=O`, the Potency entry in assay [1], in [2], in assay [17], in assay [5], in assay [6] and in assay [8] was “inactive” in each case. Further, the Potency result (in the assay with Aromatase (Homo sapiens); in [9]; in assay [10]; in [11]; in [18]; in assay [19]) was “inactive” in each case. In addition, the compound was classed as inactive in [3], in [4], in [7], in assay [12], in assay [14] and in assay [15]. In addition, the outcome in assay [16] was inactive.
`CSc1ccc(Cl)cc1`: the Potency entry (in [1]; in assay [2]; in assay [5]; in assay [6]; in [8]; with Aromatase (Homo sapiens)) was “inactive” in each case. Besides, the Potency result in assay [9], in [10], in [11] and in assay [18] was “inactive” throughout. Besides, the compound was classed as inactive in assay [3], in assay [4], in assay [7], in [12], in [13] and in assay [14]. Further, the outcome in assay [15] and in [16] was inactive.
`CCNc1cccc(C)c1`: the Potency result (in [1]; in assay [2]; in assay [5]; in assay [6]; in assay [8]; with Aromatase (Homo sapiens)) was “inactive” in each case. The Potency entry in assay [9], in [10], in assay [11], in assay [18] and in [19] was “inactive” in each case. Also, the compound was called inactive in assay [3], in assay [4], in assay [7], in assay [12], in [15] and in assay [16].
As to `CCCCOC(=O)c1ccc(N)cc1`, the Potency entry (in assay [1]; in assay [5]; in [8]; with Aromatase (Homo sapiens); in assay [9]; in [11]) was “inactive” in each case. Further, the Potency in assay [2] was 21.1 µM (active) and 21.4 µM (active); in assay [17], 24.2 µM [inconclusive] (active); in assay [6] it was 23.7 µM (active) and 33.9 µM (active); in assay [10] it was 23.7 µM (active). The call in assay [3], in [4], in [14], in [15] and in assay [16] was inactive.
`Cc1ccc(S(=O)(=O)N=C=O)cc1`: the Potency entry (in [1]; in assay [2]; in [5]; in assay [6]; in [8]; with Aromatase (Homo sapiens)) was “inactive” each time. Also, the Potency entry in [9], in [10], in [11], in assay [18] and in [19] was “inactive” each time. Further, the compound was classed as inactive in assay [3], in assay [4], in assay [7], in assay [12], in assay [14] and in [15]. In addition, the call in assay [16] was inactive.
On to `CNC(=S)N(C)C`, for which the Potency result in assay [1], in assay [2], in [17], in assay [5], in assay [6] and in [8] was “inactive” throughout. The Potency result (with Aromatase (Homo sapiens); in assay [9]; in assay [10]; in assay [11]; in assay [18]) was “inactive” in each case. Further, the call in assay [3], in assay [4], in assay [7], in assay [12], in [14] and in [15] was inactive. Besides, the compound was classed as inactive in [16].
As to `CC(C)(C)c1cc(Cc2cc(C(C)(C)C)c(O)c(C(C)(C)C)c2)cc(C(C)(C)C)c1O`, the Potency entry in assay [1], in [2], in [17], in assay [5], in assay [6] and in assay [8] was “inactive” each time. Also, the Potency entry (with Aromatase (Homo sapiens); in assay [9]; in assay [10]; in [11]; in [18]) was “inactive” throughout. The call in [3], in assay [4], in [7], in [12], in assay [13] and in [14] was inactive. Moreover, the outcome in [15] and in [16] was inactive.
